Compound activity from PubChem.
AmpC detergent: qHTS Inhibitors of AmpC Beta-Lactamase (assay with detergent) | P00811 | AmpC hydrolysis of nitrocefin, absorbance 480 nm, 0.01% Triton | Potency, µM (doses to about 114 µM), for inactives: at the top dose activity change, negative = inhibition, hits mostly inhibitors | 0.041% of 370,000 active | AID 485294, 2010;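 also: 0% = no-compound wells and -100% = no-enzyme wells; nearly all actives have a fitted effect of over 25% in size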
Target sequence (P00811 whole entry, looked up): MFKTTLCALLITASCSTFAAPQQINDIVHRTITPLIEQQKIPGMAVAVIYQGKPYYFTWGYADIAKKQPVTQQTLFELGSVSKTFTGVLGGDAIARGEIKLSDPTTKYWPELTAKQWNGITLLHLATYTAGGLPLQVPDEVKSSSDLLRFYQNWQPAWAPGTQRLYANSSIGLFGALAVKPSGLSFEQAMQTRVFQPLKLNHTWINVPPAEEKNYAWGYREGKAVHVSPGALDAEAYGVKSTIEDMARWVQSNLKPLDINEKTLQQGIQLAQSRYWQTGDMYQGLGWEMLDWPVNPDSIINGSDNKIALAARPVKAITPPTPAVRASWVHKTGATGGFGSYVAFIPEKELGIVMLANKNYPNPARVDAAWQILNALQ
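20 mM phosphate pH 7.0 + 0.01% (detergent screen) or 0.0001% Triton X-100; 5.3 nM AmpC reagent; cpd preinc 15 min RT; nitrocefin (800 uM stock) to start; A480 q20 s × 4 min; Activity was normalised to no-enzyme and no-compound control wells.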
AmpC inh no detg: qHTS Inhibitors of AmpC Beta-Lactamase (assay without detergent); 0.52% of 330,000 active; P00811; AmpC nitrocefin hydrolysis, absorbance 480 nm, 0.0001% Triton; Potency, µM (doses to about 57.1 µM), for inactives: at the highest dose activity change, negative = inhibition, hits mostly inhibitors;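 also: plate controls were no compound for no effect and no enzyme for full effect; nearly all actives have a fitted effect of over 20% in size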
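20 mM phosphate pH 7.0 + 0.01% (detergent screen) or 0.0001% Triton X-100; 5.3 nM AmpC reagent; cpd preinc 15 min RT; nitrocefin (800 uM stock) to start; A480 q20 s × 4 min; Activity was normalised to no-enzyme and no-compound control wells.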
Sm TGR inh: qHTS Assay for the Inhibitors of Schistosoma Mansoni Peroxiredoxins; purified TGR, DTNB reduction, TNB absorbance 405 nm; Potency, µM (series often up to 114 µM), inactives show top-dose activity change, negative = inhibition, hits mostly inhibitors; 3% of 360,000 active; AID 485364, 2010; also: nearly all actives have a fitted effect of over 60% in size
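TGR 20 nM + NADPH 100 uM (dispensed conc.), cpd preinc 15 min RT; start with NADPH (500 uM addition) then DTNB (15 mM addition). Kinetic TNB absorbance, 405 nm filter. Four-parameter Hill fit across titration.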
An asterisk follows results filed as active; u = inconclusive; x = no result given; [ ] = dose if it differs, or a comment. Sampled rows, rich in hits. Any-hit rate of the full collection: about 3.3%. Calls follow the shape of the dose curve; as a rule, active = well fitted curve in the direction sought with a large enough effect; inconclusive = small, poorly fitted or top-dose-only effect, or another doubt; inactive = no such curve, though single readings can be large; an effect the other way counts as inactive or inconclusive. Unless noted, % is scaled to controls: 0 for no effect and ±100 for the full control effect; potency is read from the fitted curve at half-maximal effect.

SMILES	AmpC detergent	AmpC inh no detg	Sm TGR inh
COC(=O)c1ccccc1NC(=O)CN(c1ccccc1OC)S(C)(=O)=O	1%	x	0%
CCOC(=O)c1ccc(NC(=S)N2CCC(C(N)=O)(N3CCCCC3)CC2)cc1	5%	44%	6%
COC(=O)/C=C/C(=O)Nc1ccc(O)c(Cl)c1	1%	-32%	45µM*
CC(C)C(c1nnnn1Cc1ccco1)N1CCC(C(N)=O)CC1 (configuration not stated)	u	-12%	45µM*
CC(=O)Nc1ccc(C(=O)CN2CCN(c3ccccc3)CC2)cc1	u	4%	14µM*
Cc1c(Cl)cccc1NC(=S)NCc1ccco1	-5%	-35%	u
Clc1ccc(-c2ccc(CNCCSc3nnnn3-c3ccccc3)o2)cc1	33%	x	8%
Nc1c(C(=O)NCc2ccccc2)c2nc3ccccc3nc2n1-c1ccc2c(c1)OCO2	-1%	-16%	u
CC(NC(=O)Nc1ccc(Cl)c(Cl)c1)C(c1ccccc1)N1CCOCC1 (configuration not stated)	-12%	-5%	-1%
CC(=O)c1cc(F)c(N2CCN(C(=O)COc3ccccc3F)CC2)cc1C	u	13%	-26%
O=Cc1cccc(Oc2ncccn2)c1	u	-15%	3%
Cc1cc(C(=O)C(C)Cl)c(C)n1Cc1ccco1 (configuration not stated)	-7%	-12%[11.4 µM]	28µM*
Cc1nn(-c2cc(C(F)(F)F)ccc2Cl)c2nc(C(Cl)(Cl)Cl)[nH]c(=O)c12	1%	-47%	20µM*
O=c1c(Cl)c(NCCCO)cnn1-c1nc2ccccc2[nH]1	5%	-3%	8.9µM*
COc1ccccc1CCNC(=O)CSc1ccc(-c2ccco2)nn1	2%	7%	3.5µM*
Cc1ccc(CN2C(=O)C(C)Nc3ncnc(N4CCOCC4)c32)cc1 (configuration not stated)	-11%	31%	-17%
CCOc1ccc(NS(=O)(=O)c2ccc(C(=O)NCCCN3CCOCC3)cc2)cc1	0%	46%	3%
COC(=O)C1=CO[C@@H](C)[C@H]2CN3CCc4c([nH]c5ccccc45)[C@@H]3C[C@H]12	-4%	-19%	-5%
O=C1CN(C(=O)c2ccccc2C(F)(F)F)C(c2ccccc2)c2cc(F)ccc2N1 (configuration not stated)	2%	x	1%
COc1ccc2cc1Oc1ccc(cc1)C[C@H]1c3cc(c(OC)cc3CCN1C)Oc1c(OC)c(OC)cc3c1[C@@H](C2)N(C)CC3	-5%	257%	35µM*
CC(C)CC1=NN(C(=O)c2ccco2)C(O)(C(F)(F)F)C1 (configuration not stated)	-3%	-15%	-7%
CCN1CCN(c2cc(C)c3cc(NC(=O)/C=C/c4cccc(Cl)c4)ccc3n2)CC1	10%	x	7%
O=[N+]([O-])c1ccc(S(=O)(=O)CC(CN2CCCCC2)N2CCCCC2)cc1 (configuration not stated)	1%	-4%	7.9µM*
O=[N+]([O-])c1cc(C(F)(F)F)ccc1N1CCCNCC1	-4%	12%	28µM*
CN(C)CCC=C1c2ccccc2C=Cc2ccccc21	-8%	8%	25µM*
SMILES	AmpC detergent	AmpC inh no detg	Sm TGR inh
O=C(NCc1ccc2c(c1)CCN2C(=O)c1ccncc1)c1ccccc1Cl	11%	x	0%
COc1cccc(CN(C(=O)c2cccs2)C2CCS(=O)(=O)C2)c1 (configuration not stated)	-2%	-18%	-15%
COc1cccc(CN2CCNC(=O)C2CC(=O)NCCn2nc(C)cc2C)c1OC (configuration not stated)	2%	37%	u
COc1ccc(CCNC(=O)COC(=O)Cc2c[nH]c3ccccc23)cc1OC	x	-10%	x
Cc1ccnc2nc(C(=O)OC(C)C(=O)NCc3ccccc3)nn12 (configuration not stated)	6%	-4%	-27%
CCN(CC)CCNC(=O)CCc1c(C)nc2c(c(C)nn2-c2ccc(C)c(C)c2)c1C	0%	43%	-1%
O=c1cc(C(F)(F)F)nc(-c2ccccc2OC(F)(F)F)[nH]1	-6%	-9%	-1%
O=C(O)CCC(=O)Nc1ccc(NC(=O)c2ccc(Cl)cc2Cl)c(Cl)c1	-2%	-9%	1%[57.1 µM]
Cc1nn(C)c2c1c(C(F)(F)F)cc(=O)n2CC(=O)Nc1ccc(F)cc1F	1%	x	0%
O=C(CSc1ccc(-c2ccco2)nn1)NCc1ccccc1	-3%	-24%	35µM*
Oc1c(CN2CCCCC2)cc(COCc2ccccc2)c2cccnc12	u	2%	35µM*
Cc1ccc(CNC(=O)C2CC3Cn4c(nc5cc6ccccc6cc54)C3N2C)o1 (configuration not stated)	0%	104%	45µM*
COc1cccc(N2C(=O)CC(Nc3ccc(N4CCOCC4)cc3)C2=O)c1 (configuration not stated)	-5%	-44%	u
CN(Cc1nccn1C)C(=O)c1cc(COc2cccc(C(F)(F)F)c2)on1	u	109%	-23%
O=C(CSc1ccc(-c2ccco2)nn1)N1CCCCC1	2%	-23%	u
CC(C)NC(=O)NC(=O)CSc1nnc(C(F)(F)F)n1C	u	0%	-1%
Cc1ccc(NC(=O)Cn2c(=O)n(CCCCC(=O)NCCc3ccccc3)c(=O)c3ccccc32)cc1	25%	x	1%
COc1ccc(Oc2coc3c(CN(C)C)c(O)ccc3c2=O)cc1	-14%	-11%	-27%
Cc1cccc(NC(=O)CNC(=O)CN2C(=O)NC3(CCc4ccccc43)C2=O)c1C (configuration not stated)	-14%	0%	-15%
Cc1nc(Cl)sc1C(=O)NC(C)c1ccc(Cl)cc1 (configuration not stated)	-6%	-9%	-1%
COc1c2c(nc3ccccc13)OC(C(C)(O)CO)C2 (configuration not stated)	u	-13%	-2%
CN(C)C1C(=O)C(C(N)=O)=C(O)C2(O)C(=O)C3=C(O)c4c(O)cccc4C(C)(O)C3C(O)C12 (configuration not stated)	u	-55%	32µM*
COC(=O)c1cc(NC(=O)Nc2ccc3snnc3c2)cc(C(=O)OC)c1	17%	x	3%
O=C(C1=NNCC1c1ccccc1)C1OC1c1ccccc1 (configuration not stated)	-3%	-18%	22µM*
COc1ccc(CN2C(=O)c3cccnc3C2=O)cc1S(=O)(=O)N1CCCCC1C (configuration not stated)	-3%	40%	-7%
SMILES	AmpC detergent	AmpC inh no detg	Sm TGR inh
CNc1oc(C)nc1S(=O)(=O)c1ccccc1	-3%	-22%	1.6µM*
Cc1c(Br)c(O)c(Br)c(O)c1/C=N/n1c(-c2ccccc2)n[nH]c1=S	-2%	-21%	35µM*
Cc1cccc(-c2cc(C(=O)NCCCn3ccnc3)c3ccccc3n2)c1	-4%	68%	1%
COc1cc(NC(=O)CSCc2ccccc2)c(C(=O)O)cc1OC	u	-17%	10%
CC1=C(c2ccc(C(C)C)cc2)S(=O)(=O)NC1=NCCCN1CCN(c2ccccc2F)CC1	1%	x	2%
O=C(Nc1cnc2sccn2c1=O)c1ccc(Cl)cc1Cl	-3%	-12%	-21%
O=P(Oc1ccccc1)(Oc1ccccc1)C(O)c1ccc(Cl)cc1 (configuration not stated)	u	-25%	0%
